{
  "source": "paper PMC5540273",
  "about": "(PLoS ONE, 2017)",
  "note": "pKd: −log10 of the molar value.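 Note: kd values determined as follow-up on hits from a single-replicate KINOMEscan panel screen.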",
  "data": [
    {"system": "MARK1", "values": [
      {"smiles": "c1ccc(-c2ccnc3[nH]ccc23)cc1", "note": "[SB-693578]", "pKd": "< 5.00"},
      {"smiles": "COc1cccc(NC(=O)Nc2ccc(C)c(-c3ccc(C(=O)Nc4ccncc4)cc3)c2)c1", "note": "[GSK1398474]", "pKd": "< 5.00"},
      {"smiles": "O=c1cc(N2CCOCC2)nc2n(Cc3ccccc3F)ccn12", "note": "[GSK2297428]", "pKd": "< 5.00"},
      {"smiles": "Cc1ccccc1Cn1ccn2c(=O)cc(N3CCOCC3)nc12", "note": "[GSK2269905]", "pKd": "< 5.00"},
      {"smiles": "COc1ccc(-c2coc3ccc(-c4nnc(C)o4)cc23)cc1", "pKd": "< 5.00"}
    ]},
    {"system": "T1, MEK5", "T1 construct": "gene MAP2K5", "values": [
      {"smiles": "COC(=O)C(NC(=O)NC1CCN(c2ccnc(Nc3ccc(F)cc3)n2)C1)c1ccccc1", "note": "(stereo not drawn) [GSK1379712]", "pKd": 6.57},
      {"smiles": "CS(=O)(=O)Cc1ccc(Nc2nccc(-c3c(-c4cccc(NC(=O)C5CCCCC5)c4)nn4ncccc34)n2)cc1", "note": "[GSK350559]", "pKd": 7.46},
      {"smiles": "Cn1cncc1-c1cc2c(Nc3ccc(OCc4ccccc4)cc3)ncnc2cn1", "note": "[GW281179]", "pKd": 6.85},
      {"smiles": "CS(=O)(=O)CCNCc1nc(-c2ccc3ncnc(Nc4ccc5c(cnn5Cc5ccccc5)c4)c3c2)cs1.Cl.Cl", "note": "[GW569716]", "pKd": 7.37},
      {"smiles": "CS(=O)(=O)CCNCc1nc(-c2ccc3ncnc(Nc4ccc(OCc5ccccc5)c(Cl)c4)c3c2)cs1.Cl", "note": "[GW582764]", "pKd": 6.15},
      {"smiles": "COc1cc2ncnc(Nc3cccc(Br)c3)c2cc1OC.Cl", "note": "[GI230329]", "pKd": 6.15},
      {"smiles": "Nc1ncnc2occ(-c3ccc4c(c3)CCN4C(=O)Cc3cc(F)ccc3F)c12", "note": "[GSK2645446]", "pKd": 6.12}
    ]}
  ]
}
